For test [1], the target named is Glutathione peroxidase 1 (Homo sapiens) (UniProt P07203). Description: Primary qHTS Assay for Inhibitors of Recombinant Selenoprotein Glutathione Peroxidase 1 (GPX1) (AID 1845191). Note: nearly all actives have a fitted effect of over 65% in size. In outline: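 GPX1 10 nM, GR 100 nM, GSH 1 mM, NADPH 0.5 mM, CHP 0.5 mM (final). 30-min cpd preincubation, RT. Ex340/Em450 read t=0, t=15 min.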
In general terms: qHTS replaces the single test concentration by a dilution series.

For test [2], the target named is Phospholipid hydroperoxide glutathione peroxidase GPX4 (Homo sapiens) (UniProt P36969). Description: Primary qHTS Assay for Inhibitors of Recombinant Selenoprotein Glutathione Peroxidase 4 (GPX4) (AID 1845192). For activity change, negative = inhibition: series mostly up to about 50 µM; % is set by controls: 0 for no effect and ±100 for the full control effect. Note: nearly all actives have a fitted effect of over 65% in size. The essentials:
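qHTS, GR-coupled: GPX4 200 nM + cpd 30 min RT → GSH 1 mM, NADPH 0.5 mM, GR 100 nM → CHP 0.5 mM start; fluor 340/450 at t0 and t15 min; no-enzyme wells as control.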

Test [3] has as its target Luciferin 4-monooxygenase (Photinus pyralis) (UniProt P08659). Description: Primary firefly luciferase (FLuc) qHTS assay for identification of artifact compounds. (AID 1845220).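 For activity change, negative = inhibition: series mostly up to about 54 µM; plate controls were DMSO vehicle for no effect and no enzyme for full effect.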 Note: nearly all actives have a fitted effect of over 60% in size. Note: potency is the fitted concentration of half-maximal effect. In outline:
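In this counter-screen for luciferase artifacts, test compounds met substrate (10 uM each luciferin and ATP) before 10 nM enzyme started the reaction. Light output was measured 5 min later.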

Test [4] in a line: Primary fluorescence-based thiol-reactive (MSTI) qHTS assay for identification of artifact compounds. (AID 1845221).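 For activity change, negative = thiol reactive: series mostly up to about 54 µM; thiol-reactive compounds lower the probe fluorescence signal.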 Note: nearly all actives have a fitted effect of over 65% in size. Note: potency is the fitted concentration of half-maximal effect. The essentials: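 Reactivity toward the thiol probe MSTI (4 uM) is scored by fluorescence at Ex/Em 525/598 nm after 1 h at room temperature. Acetyl-MSTI and MSTI define the activity scale.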

Each structure is given as a SMILES string. A number with no mark means an inactive call. Records with an inconclusive call do not appear. Calls of active or inactive are those of the source. Calls come from the whole dose curve; as a rule, active = well fitted curve in the direction sought with a large enough effect; inconclusive = small, poorly fitted or top-dose-only effect, or another doubt; inactive = no such curve, though single readings can be large; an effect the other way counts as inactive or inconclusive. Where a SMILES comes first, the peptide text is derived from it. The star is where a group is joined. Hexanoyl = CCCCCC(=O)*

Glutathione peroxidase 1 (Homo sapiens), sequence (P07203 whole entry, looked up): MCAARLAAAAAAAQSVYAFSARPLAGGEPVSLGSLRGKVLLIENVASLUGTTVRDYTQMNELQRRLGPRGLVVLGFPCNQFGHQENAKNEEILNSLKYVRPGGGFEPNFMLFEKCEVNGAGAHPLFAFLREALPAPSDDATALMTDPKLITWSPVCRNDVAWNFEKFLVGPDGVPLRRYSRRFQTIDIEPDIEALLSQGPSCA
Phospholipid hydroperoxide glutathione peroxidase GPX4 (Homo sapiens), sequence (P36969 whole entry, looked up): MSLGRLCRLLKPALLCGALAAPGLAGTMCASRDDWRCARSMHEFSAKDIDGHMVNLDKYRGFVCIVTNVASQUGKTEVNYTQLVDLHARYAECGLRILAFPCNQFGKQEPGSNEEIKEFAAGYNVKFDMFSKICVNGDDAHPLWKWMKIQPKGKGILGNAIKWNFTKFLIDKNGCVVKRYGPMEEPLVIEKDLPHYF

As to `COc1cc(/C=C/C(=O)O)ccc1O[C@@H]1O[C@H](CO)[C@@H](O)[C@H](O)[C@H]1O[C@@H]1OC[C@](O)(CO)[C@H]1O`, the Potency entry in test [1], in test [2], in test [3] and in test [4] was “inactive” in each case.
As for `COC(=O)C(CC1(O)c2ccccc2N2C(=O)C(CC(C)C)NC21)n1cnc2ccccc2c1=O` (configuration not stated), the Potency entry in test [1], in test [2], in test [3] and in test [4] was “inactive” each time.
Turning to `COc1ccc(C2COc3cc(O)ccc3C2)c(O)c1OC` (configuration not stated), the Potency result in test [1], in test [2] and in test [4] was “inactive” in each case. Moreover, the Potency in test [3] is 19 µM (active).
As for `CC1(C)CC[C@]2(C(=O)O[C@@H]3O[C@H](CO)[C@@H](O)[C@H](O)[C@H]3O)CC[C@]3(C)C(=CCC4[C@@]5(C)CC[C@H](O[C@@H]6O[C@H](C(=O)O)[C@@H](O[C@@H]7O[C@H](CO)[C@@H](O)[C@H](O)[C@H]7O)[C@H](O)[C@H]6O)C(C)(C)C5CC[C@]43C)C2C1` (some centres not stated), the Potency entry in test [1] and in test [2] was “inactive” in each case. In addition, in test [3], the outcome is “inactive [at 11.6 µM]”. For the same molecule, in test [4], the activity change, negative = thiol reactive is 348% [at 11.5 µM].
As for `C=C1C(=O)O[C@@H]2CC(C)=C([C@@H](C)CCCOC(C)=O)[C@@H](O)[C@H]12`, the Potency entry in test [1], in test [2] and in test [3] was “inactive” throughout. For the same molecule, the Potency in test [4] was 16.5 µM (active).
For `Cc1c(-c2ccc3c(c2)OCO3)oc2ccc(C(O)C(C)O)cc12` (configuration not stated), the Potency result in test [1], in test [2] and in test [4] was “inactive” in each case. Besides, the Potency in test [3] was 1.17 µM (active).
Take `COc1cc(O)cc(C)c1C(=O)O[C@H]1[C@@H](O)[C@@H](n2ccc(=O)[nH]c2=O)O[C@@H]1CO`: the Potency result in test [1], in test [2], in test [3] and in test [4] was “inactive” in each case.
With `COc1ccc(-n2c(SCC#N)nc3sc4c(c3c2=O)CCCC4)cc1`, the Potency result in test [1], in test [2], in test [3] and in test [4] was “inactive” each time.
On to `CC(=O)OC1CC(=O)C2(C)C3CC4=C(OC(C)CC4=O)OC3(C)CCC2C1(C)C` (configuration not stated), for which the Potency entry in test [1], in test [2] and in test [3] was “inactive” each time. The Potency in test [4] was 11.6 µM (active).
Consider `OC[C@H]1O[C@@H](Oc2cc(O)cc(-c3cc4ccc(O[C@@H]5O[C@H](CO)[C@@H](O)[C@H](O)[C@H]5O)cc4o3)c2)[C@H](O)[C@@H](O)[C@@H]1O`, for which the Potency entry in test [1], in test [2] and in test [3] was “inactive” in each case. For the same molecule, the Potency in test [4] was 10.3 µM (active).
With `Cc1cc(C(=O)N2Cc3cnn(C)c3Nc3ccccc32)ccc1CNC(=O)N1CCN(Cc2cc(O)cc(O)c2)CC1`, the Potency result in test [1], in test [2], in test [3] and in test [4] was “inactive” throughout.
As for `O=C(OC[C@H]1O[C@H](O[C@H]2CO[C@H](CO)[C@@H](O)[C@@H]2O)[C@H](O)[C@@H](O)[C@H]1O)c1ccccc1`, the Potency result in test [1], in test [2], in test [3] and in test [4] was “inactive” each time.
With `O=C(/C=C/c1ccc(O)c(O)c1)O[C@@H]1[C@@H](O)[C@H](OC2CCCCC2O)O[C@H](CO)[C@H]1O` (some centres not stated), the Potency entry in test [1], in test [2] and in test [3] was “inactive” throughout. The Potency in test [4] was 2.92 µM (active).
Take `CCC(CC)CC1(C(=O)Nc2ccccc2SC(=O)C(C)C)CCCCC1`: the Potency entry in test [1], in test [2], in test [3] and in test [4] was “inactive” throughout.
With `CC1CC(=O)C2=C(O1)OC1(C)CCC3C(C)(C)C4OC4C(=O)C3(C)C1C2` (configuration not stated), the Potency entry in test [1], in test [2] and in test [3] was “inactive” throughout. Also, the Potency in test [4] is 16.5 µM (active).
Regarding `C/C=C(/C)C(=O)O[C@@H]1C[C@@H](OC(=O)/C(C)=C\C)[C@@]2(C)C3C(=O)C=C(C)C2C3C1(C)C`, the Potency result in test [1], in test [2], in test [3] and in test [4] was “inactive” each time.
As to `N[C@@H](CCNCc1ccc(Cl)cc1)C(=O)N1CCCCC1`, the Potency entry in test [1], in test [2], in test [3] and in test [4] was “inactive” throughout.
As to `CC1(C)CC[C@]2(C(=O)O[C@@H]3O[C@H](CO[C@@H]4O[C@H](CO)[C@@H](O)[C@H](O)[C@H]4O)[C@@H](O)[C@H](O[C@@H]4O[C@H](CO)[C@@H](O)[C@H](O)[C@H]4O)[C@H]3O)[C@H](O)C[C@]3(C)C(=CCC4[C@@]5(C)CC[C@H](O[C@@H]6OC[C@@H](O)[C@H](O)[C@H]6O)[C@@](C)(C(=O)O)C5CC[C@]43C)[C@@H]2C1` (some centres not stated), the Potency entry in test [1] and in test [2] was “inactive” throughout. Besides, in test [3], the outcome was “inactive [at 11.6 µM]”. Moreover, the activity change, negative = thiol reactive in test [4] was 59.1% [at 11.5 µM].
For the molecule `Nc1ncnc2c1C(=O)N(c1ccc(C3CCC(CC(=O)O)CC3)cc1)CCO2` (configuration not stated), the Potency result in test [1], in test [2], in test [3] and in test [4] was “inactive” each time.
`CCCCCC(=O)N1CCC[C@H]1C(=O)N[C@@H](Cc1ccc(O)cc1)C(=O)OC` (Hexanoyl-Pro-Tyr-OMe): the Potency entry in test [1], in test [2], in test [3] and in test [4] was “inactive” each time.
For the molecule `On1ncc(C2CCNCC2)c1-c1cccc(-c2ccccc2)c1`, the Potency entry in test [1], in test [2], in test [3] and in test [4] was “inactive” in each case.
In the case of `CN(C)CC(c1ccc(O)cc1)C1(O)CCCCC1` (configuration not stated), the Potency entry in test [1], in test [2], in test [3] and in test [4] was “inactive” in each case.
Regarding `C[C@@H]1O[C@@H](O[C@H]2[C@H](OC(=O)[C@]34CCC(C)(C)C[C@H]3C3=CCC5[C@@]6(C)CC[C@H](O[C@@H]7O[C@H](CO[C@@H]8OC[C@H](O)[C@H](O)[C@H]8O[C@@H]8OC[C@@H](O)[C@H](O)[C@H]8O)[C@@H](O)[C@H](O)[C@H]7O)C(C)(C)C6CC[C@@]5(C)[C@]3(C)C[C@H]4O)O[C@H](CO)[C@@H](O)[C@@H]2O)[C@H](O[C@@H]2O[C@H](CO)[C@@H](O)[C@H](O)[C@H]2O)[C@H](O)[C@H]1O[C@@H]1OC[C@@H](O)[C@H](O[C@@H]2OC[C@@H](O)[C@H](O)[C@H]2O)[C@H]1O` (some centres not stated), the Potency result in test [1] and in test [2] was “inactive” throughout. In test [3], the activity change, negative = inhibition was 2.11% [at 6.45 µM]. In addition, the activity change, negative = thiol reactive in test [4] was 385% [at 6.41 µM].
